TRAIL sens C8: caspase-8 TRAIL sensitization | 360,000 tested, 1% active | NB7+C8 cells + TRAIL, ATPlite viability luminescence | inhibition (viability loss, TRAIL sensitization), % at 10 µM;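 active = compounds causing at least 50% loss of cell viability in the single-dose screen, relative to plate controls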
PPC-1+TRAIL kill: compounds killing PPC-1 cancer cells with TRAIL present (potentiator screen, no TRAIL-free arm); 220,000 tested, 0.41% active; cell killing (% activity), % at 4 µM or 5 µM; PPC-1 cells + TRAIL, ATPLite viability luminescence; AID 1443;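 active = cell killing above 50% in the first pass at 4 µM, then a duplicate retest at 5 µM averaging 50% or more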;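 note: plate controls were cells with TRAIL plus DMSO for no effect and medium-only wells lacking cells for full effect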
SENP7 block: blocks the human protease SENP7; Q9BQF6; recombinant SENP7, Z-RLRGG-aminoluciferin luminescence, 40 min; inhibition, % at 5 µM; 330,000 tested, 1.5% active;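 active = inhibition above about 50% at the single test dose, limit read from the data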;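 note: plate controls were DMSO with enzyme for no effect and no enzyme buffer wells for full effect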
SENP6 block: blocks the human protease SENP6. Q9GZR1. 330,000 tested, 1.8% active. Recombinant SENP6 catalytic domain, aminoluciferin luminescence. inhibition, % at 10 µM. AID 2599;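 active = inhibition above about 50% at the single tested dose, limit read from the data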;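 note: plate controls were DMSO wells with enzyme for no effect and DMSO wells lacking enzyme for full effect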
SENP8 block-1: SENP8 protease inhibition. Q96LD8. purified SENP8, Z-RLRGG-aminoluciferin cleavage, luminescence. inhibition, % at 10 µM. 330,000 tested, 1.2% active; in the data active = inhibition above about 50%
Target sequence (Q96LD8 whole entry, looked up): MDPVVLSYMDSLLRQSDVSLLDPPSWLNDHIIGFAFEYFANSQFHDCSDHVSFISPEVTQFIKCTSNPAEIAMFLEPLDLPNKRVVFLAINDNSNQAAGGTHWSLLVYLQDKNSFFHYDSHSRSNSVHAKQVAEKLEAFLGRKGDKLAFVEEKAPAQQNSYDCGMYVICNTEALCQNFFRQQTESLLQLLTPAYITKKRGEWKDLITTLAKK
SENP8 block-2: SENP8 (human) protease inhibition; Q96LD8; recombinant SENP8, Nedd8 substrate fluorescence; inhibition, % at 20 µM; 360,000 tested, 0.64% active; AID 602440; in the data active = inhibition mostly above about 40%, no sharp cut-off; inactive = mostly below about 27%
PPC-1 tox: PPC-1 cell cytotoxicity | shares compounds with PPC-1+TRAIL kill | PPC-1 viability, ATPlite luminescence, overnight | cytotoxicity, % at 5 µM | 1,200 tested, 50% active | AID 1447;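 active = reconfirmed compounds whose average cytotoxicity reaches 50% or more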;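 note: 0% = DMSO-treated cells and 100% = wells holding medium but no cells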
The depositor's hits bear a star; / = not tested or not shown. Hits are enriched below; roughly 3% of the tested compounds scored in any of these assays.

SMILES	TRAIL sens C8	PPC-1+TRAIL kill	SENP7 block	SENP6 block	SENP8 block-1	SENP8 block-2	PPC-1 tox
CCN(CC)C(=O)C(=O)N/N=C/c1ccc(C(=O)O)cc1	0	2	4	-6	0	30	/
CSc1nc(C=Nc2ccccc2Cl)c(O)n1Cc1cccc(Cl)c1	1	15	4	-15	-8	5	/
CN(C)S(=O)(=O)c1ccc(C(=O)Nc2ccc(S(=O)(=O)NC3=NCCCCC3)cc2)cc1	-4	-5	-1	4	2	15	-10
CCC1=NN(C(=O)c2ccc(C)cc2)C(O)(c2ccc(Br)cc2)C1 (centres undefined)	10	9	9	0	-11	8	/
O=C(NCCNCCO)c1c(O)c2cccc3c2n(c1=O)CCC3	11	12	-11	-12	-12	-99	10
CN(C)c1ccc(C=C2SC(=S)NC2=O)cc1	47	/	/	/	/	39	/
COc1ccc(S(=O)(=O)N2CCC(C(=O)NCc3cccs3)CC2)cc1	7	3	4	5	0	10	/
COc1cc(/C=N/NC(=O)CSc2cc(C)c(Br)cc2C)ccc1O	8	19	5	-5	9	3	/
O=C(c1ccc2c(=O)n3c(nc2c1)CCC3)N1CCN(S(=O)(=O)c2ccccc2Br)CC1	3	/	/	/	/	11	/
COc1ccc(CN2CCNC(=O)C2CC(=O)NCCN2CCCCC2=O)c(F)c1 (centres undefined)	1	/	-2	-4	-10	-28	/
Cc1cc(C)c2c(c1)/C(=N\N=c1\sc3ccccc3n1C)C(=O)N2	-1	8	-13	14	1	33	/
O=C1C(=O)c2ccc(-c3ccccc3)cc2-c2ccccc21	93*	97*	91*	89*	58*	100*	97*
CCOC(=O)N1CCN(Cc2nc(CC3CC3)no2)CC1	-4	-7	6	1	-7	2	/
C#CCOCCOCCOCCNc1nc(N2CCN(C(=O)CCCCCCCCCCNC(=O)[C@H](CCCCN)n3cc(C)nn3)CC2)nc(N2CCN(C(=O)CCCCCCCCCCNC(=O)[C@H](CCCN=C(N)N)n3cc(C[C@@H](C)CC)nn3)CC2)n1	/	/	6	-27	-11	/	/
C/C(=N\N1C(=O)c2ccccc2NC1c1ccco1)c1ccccc1O (centres undefined)	76*	46	10	17	15	-2	50*
CCn1c(Cl)c(C=O)s/c1=N\S(=O)(=O)c1ccccc1	39	23	-5	-2	-4	0	38
CC12CN(C(=S)Nc3ccccc3)CC(C)(CN(C(=S)Nc3ccccc3)C1)C2=O	3	22	-3	13	5	10	/
CC(=O)Nc1ccc(C(=O)N/N=C/c2cccnc2)cc1	5	22	/	/	/	4	/
O=C(NCc1cccnc1)NC1CC(=O)N(c2ccc3c(c2)OCCO3)C1 (centres undefined)	-7	3	8	-16	-4	4	/
COC(=O)c1ccc(NC(=O)CN(C)S(=O)(=O)c2ccc(OC)c(C)c2)cc1	-8	-10	10	-3	-6	11	-2
Cc1ccc(C(=O)N(C)c2ccc(OCC(=O)N3c4ccc(C)cc4C4CN(C)CCC43)cc2)cc1 (centres undefined)	52*	52*	-8	2	-17	11	46
COC(=O)Cn1c(O)c(N=NC(=O)c2ccc3c(c2)OCO3)c2ccccc21	61*	29	-12	-14	-14	7	37
O=C(Nc1nc2ccccc2s1)c1ccccc1[N+](=O)[O-]	4	/	-20	20	1	4	/
Cc1[nH]n(-c2ccccc2)c(=O)c1/C=N/NC(=O)c1ccc(O)cc1O	42	/	2	7	-2	-83	/
CC1(C)Cc2nc3sc4c(SCC(=O)O)ncnc4c3cc2CO1	76*	71*	1	-25	-3	-10	75*
C=CCNc1ncnc2c1ncn2[C@H]1CN(Cc2ccccc2)C[C@@H](COC(C)=O)O1	-21	/	/	/	/	4	/
COc1ccc(Cl)cc1C(=O)O/N=C(\N)c1ccccn1	14	/	15	15	-2	20	/
COC(=O)c1ccc(COc2ccc(C)cc2[N+](=O)[O-])o1	4	11	7	21	23	5	-14
COCCNC(=O)c1ccc2c3n(nc2c1)-c1ccccc1CO3	58*	50*	34	41	34	-279	55*
COc1cc(/C=C/c2nc3ccc([N+](=O)[O-])cc3s2)ccc1OCC(=O)O	/	14	9	-6	-8	/	/

Source: PubChem (Sanford-Burnham Center for Chemical Genomics)
